Compound activity (PubChem)
ELG1 DNA repair: blocks ELG1-dependent DNA repair in HEK293T cells; HEK293T ELG1-luciferase reporter, luminescence, 16 h; DNA damage induced by 5-fluorouridine; Potency, µM (doses to about 46.1 µM), for inactives: at the highest dose activity change, negative = inhibition, most hits filed as inhibitors; hit rate 2.3% among 330,000; AID 504467; further: potency means the concentration at half of the fitted maximal effect; nearly all actives have a fitted effect of over 55% in size
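Step one: seed 2,000 cells per well. Step two: pin-transfer compound or DMSO alongside 5-fluorouridine. Step three: incubate 16 hr, 37 °C, 5% CO2. Step four: add ONE-Glo, wait 30 min, read luminescence.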
HT1080NT lethal: kills 2HG-producing HT-1080-NT fibrosarcoma cells; HT-1080-NT fibrosarcoma viability, CellTiter-Glo ATP luminescence, 48 h; Potency, µM (titrated, usually from 46.1 µM), inactives show at the highest dose activity, negative = less viability, actives largely listed as cytotoxic; hit rate 1.6% among 360,000;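 further: NT is the 2HG producing partner of a matched IDH1 knockdown line; potency means the concentration at half of the fitted maximal effect; 0% = DMSO-treated cells and -100% = media-only wells without cells; nearly all actives have a fitted effect of over 55% in size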
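Toxicity toward the 2HG-producing NT line was scored as %Activity, normalised to DMSO and no-cell wells, from CellTiter-Glo luminescence after 48 hours' treatment.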
IL-1B inflam inh: inhibitors of inflammasome signaling (IL-1 beta secretion); THP-1 LPS/ATP IL-1B secretion, AlphaLISA, 16 h; active compounds read low; activity change, % at 57.5 µM; hit rate 4.7% among 360,000; AID 743279; in the data active means activity change below about -50%; inconclusive means mostly about -30% to -49%
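Secreted IL-1B measured by AlphaLISA bead assay after 16 h compound exposure of THP-1 cells; compounds (final up to 57.5 uM) added 1 h before LPS (250 ng/mL) and ATP (1.25 mM) stimulation; lower signal means less secretion.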
HT1080 IDH1KD tx: HT-1080 IDH1 knockdown cell toxicity (counter line) | hit rate 2% among 360,000 | Potency, µM (titrated, usually from 46.1 µM), for inactives: at the top dose activity, negative = toxicity, most hits filed as cytotoxic | HT-1080 IDH1 knockdown viability, ATP luminescence, 48 h;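 further: potency means the concentration at half of the fitted maximal effect; 0% = DMSO wells and -100% = cell-free medium wells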
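Luminescent ATP read-out (CellTiter-Glo, 10 min at room temperature) after 48 h compound exposure at 37 °C gave viability of IDH1-knockdown HT-1080 cells. Activity was normalised to DMSO and cell-free wells, then fitted as concentration-response curves.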
DT40 TDP1 CPT: DT40-hTDP1 cell growth loss with CPT. Potency, µM (series often up to 46.2 µM), without a hit: at the highest dose activity change, negative = growth inhibition, hits mostly inhibitors. hit rate 12% among 420,000. AID 686979. chicken DT40 Tdp1-/-;hTDP1 cells + 20 nM CPT, ATP luminescence, 48 h; further: potency means the concentration at half of the fitted maximal effect; nearly all actives have a fitted effect of over 55% in size
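Cell growth measured by CellTiter-Glo luminescence after a minimum 48 h, 37 C compound exposure with 20 nM CPT in Tdp1-knockout DT40 cells stably expressing hTDP1, seeded 400/well; qHTS titration format.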
DT40 TDP1 no CPT: qHTS for Inhibitors of human tyrosyl-DNA phosphodiesterase 1 (TDP1): qHTS in cells in absence of CPT; DT40 Tdp1-/- hTDP1 cells, no CPT, ATP luminescence, 48 h; Potency, µM (series often up to 46.2 µM), without a hit: at the highest dose activity change, negative = growth inhibition, most hits filed as inhibitors; hit rate 15% among 420,000; further: potency means the concentration at half of the fitted maximal effect; nearly all actives have a fitted effect of over 55% in size
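Chicken DT40 Tdp1-/- cells complemented with human TDP1, screened without camptothecin (DMSO vehicle only), 400 cells/well. Compounds pin-transferred, cells incubated at 37 °C for at least 48 hr. Growth read as ATP-dependent luminescence (CellTiter-Glo, 30 min at RT).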
* marks the source's active call; other numbers are inactive results; [ ] = dose if it differs, or a comment. The list is not random: actives were taken first. Their share in the collection is about 19%. Unless noted, the call rests on the fitted dose curve; in most records, active means well fitted curve in the direction sought with a large enough effect; inconclusive means small, poorly fitted or top-dose-only effect, or another doubt; inactive means no such curve, though single readings can be large; an effect the other way counts as inactive or inconclusive. Unless noted, on the % scale 0 is the no-effect control and ±100 the full control effect.

Cc1ccc(NC(=O)C2CCCN(S(=O)(=O)c3c(C)n[nH]c3C)C2)c(C)c1 (stereo not drawn) was read as DT40 TDP1 CPT 6.1% and DT40 TDP1 no CPT -21.2%.
Screening COc1ccc(C(=O)/C=C/C(=O)N(CC(=O)NC2CCCCC2)Cc2cccs2)c(O)c1 returned ELG1 DNA repair inconclusive, HT1080NT lethal -21.5%, IL-1B inflam inh -99.5*, HT1080 IDH1KD tx -11.5%, DT40 TDP1 CPT 1.64µM* and DT40 TDP1 no CPT 3.26µM*.
COc1ccc(NC(=O)CN2C(=O)CCn3nc(-c4cccn4C)cc32)cc1Cl was read as DT40 TDP1 CPT 0.3% and DT40 TDP1 no CPT -14.2%.
c1cncc(-c2nc(NCc3ccco3)c3ccccc3n2)c1 was read as ELG1 DNA repair inconclusive, HT1080NT lethal -0.2%, IL-1B inflam inh -28.7, HT1080 IDH1KD tx -14.1%, DT40 TDP1 CPT -24.8% and DT40 TDP1 no CPT inconclusive.
For COc1ccc(NC(=S)N(CCN(C)C)C(C)c2ccco2)cc1Cl (stereo not drawn) the results were ELG1 DNA repair -5.4%, HT1080NT lethal -3.7%, IL-1B inflam inh -1.2, HT1080 IDH1KD tx 11.6%, DT40 TDP1 CPT -25.8% and DT40 TDP1 no CPT 16.4µM*.
Screening N#Cc1c(/N=C/c2cc3ccccc3s2)sc2c1CCC2 returned ELG1 DNA repair inconclusive, HT1080NT lethal 13.1%, IL-1B inflam inh -7.0, HT1080 IDH1KD tx -2.8%, DT40 TDP1 CPT inconclusive and DT40 TDP1 no CPT 23.1µM*.
Screening Cc1ccccc1Nc1c([N+](=O)[O-])cncc1[N+](=O)[O-] returned ELG1 DNA repair 11.9%, HT1080NT lethal -1.7%, IL-1B inflam inh 8.5, HT1080 IDH1KD tx 8.4%, DT40 TDP1 CPT inconclusive and DT40 TDP1 no CPT 14.6µM*.
`CCc1nn(-c2ccccc2)c2nc(-c3ccc(O)cc3)c3cc(OC)c(OC)cc3c12` gave DT40 TDP1 CPT 0.8% and DT40 TDP1 no CPT -21.3%.
`N#Cc1cccc(NC(=O)CN2CCN(Cc3ccccc3)CC2)c1` gave ELG1 DNA repair 4.0%, HT1080NT lethal 13.4%, IL-1B inflam inh -6.9, HT1080 IDH1KD tx 21.6%, DT40 TDP1 CPT -1.1% and DT40 TDP1 no CPT -18.4%.
CSc1ccc(CN2CCC(CO)(Cc3ccc(Cl)cc3)CC2)cc1 was read as ELG1 DNA repair -28.6%, HT1080NT lethal inconclusive, IL-1B inflam inh -94.2*, HT1080 IDH1KD tx -23.1%, DT40 TDP1 CPT inconclusive and DT40 TDP1 no CPT 18.4µM*.
Cn1c(OCc2ccc3c(c2)OCO3)nc2c1c(=O)n(Cc1cccc(Cl)c1)c(=O)n2C was read as HT1080NT lethal 5.4%, IL-1B inflam inh 16.7, HT1080 IDH1KD tx 2.9%, DT40 TDP1 CPT inconclusive and DT40 TDP1 no CPT 10.3µM*.
Screening COc1ccc(CNC(=O)C(=O)NCC(c2cccnc2)N2CCN(c3ccccc3F)CC2)cc1 (stereo not drawn) returned DT40 TDP1 CPT 11.6µM* and DT40 TDP1 no CPT 18.4µM*.
Screening Cc1c2cnn(CC(=O)NCc3ccccc3)c(=O)c2c(C)n1Cc1cccc(Cl)c1 returned DT40 TDP1 CPT 4.61µM* and DT40 TDP1 no CPT 3.26µM*.
Screening Cc1ccc(NC2(c3ccccc3)C(=O)c3ccccc3C2=O)cc1F returned DT40 TDP1 CPT -2.1% and DT40 TDP1 no CPT -21.3%.
`Cc1c2cnn(CC(=O)NCCCN3CC(C)CC(C)C3)c(=O)c2c(C)n1Cc1ccccc1Cl` (stereo not drawn) gave ELG1 DNA repair 11.6%, HT1080NT lethal inconclusive, IL-1B inflam inh -58.2*, HT1080 IDH1KD tx inconclusive, DT40 TDP1 CPT inconclusive and DT40 TDP1 no CPT inconclusive.
For Cc1c(NC(=O)COc2c(F)c(F)c(F)c(F)c2F)c(=O)n(-c2ccccc2)n1C the results were ELG1 DNA repair 11.5%, HT1080NT lethal -2.3%, IL-1B inflam inh -8.5, HT1080 IDH1KD tx -3.8%, DT40 TDP1 CPT -7.1% and DT40 TDP1 no CPT -11.3%.
For N=c1ccn2c(n1)OCC1C2O[C@@H](O)[C@H]1O (stereo partly drawn) the results were DT40 TDP1 CPT 0.13µM* and DT40 TDP1 no CPT 0.146µM*.
`CC1CC(C)CN(CC(=O)Nc2cc(S(=O)(=O)N3CCOCC3)ccc2N2CCCC2)C1` (stereo not drawn) gave ELG1 DNA repair 8.3%, HT1080NT lethal -0.4%[9.24 µM], IL-1B inflam inh -7.9, HT1080 IDH1KD tx -0.2%, DT40 TDP1 CPT inconclusive and DT40 TDP1 no CPT inconclusive.
CN1CCN(C(=S)NC(=O)c2ccc(Br)cc2)CC1 was read as ELG1 DNA repair inconclusive, HT1080NT lethal 22.1%, IL-1B inflam inh -13.0, HT1080 IDH1KD tx 2.0%, DT40 TDP1 CPT inconclusive and DT40 TDP1 no CPT 5.17µM*.
Screening CC1CCCCC1N(C)C1CCN(C(=O)CNC(=O)/C=C/c2cccc(Cl)c2)CC1 (stereo not drawn) returned ELG1 DNA repair -2.5%, HT1080NT lethal 10.3%, IL-1B inflam inh -19.3, HT1080 IDH1KD tx -2.7%, DT40 TDP1 CPT inconclusive and DT40 TDP1 no CPT inconclusive.
Cn1c(CC(=O)Nc2ccccc2)cc2ccccc21 was read as ELG1 DNA repair inconclusive, HT1080NT lethal -6.9%, IL-1B inflam inh 33.5, HT1080 IDH1KD tx -12.7%, DT40 TDP1 CPT 7.31µM* and DT40 TDP1 no CPT inconclusive.
Cn1c(=O)c2[nH]c(CSCc3ccccc3)nc2n(C)c1=O was read as HT1080NT lethal 10.6%, IL-1B inflam inh 0.0, HT1080 IDH1KD tx 14.9%, DT40 TDP1 CPT inconclusive and DT40 TDP1 no CPT inconclusive.
Screening Cc1nn(CC(=O)NNC(=O)c2ccccc2F)c([N+](=O)[O-])c1Br returned ELG1 DNA repair -12.0%, HT1080NT lethal inconclusive, IL-1B inflam inh -10.6, HT1080 IDH1KD tx 12.1%, DT40 TDP1 CPT 5.5% and DT40 TDP1 no CPT -0.4%.
Screening O=C(CCSCc1cccc(F)c1)NCc1ccc(F)cc1 returned ELG1 DNA repair 14.2%, HT1080NT lethal -0.1%, IL-1B inflam inh 19.0, HT1080 IDH1KD tx 4.7%, DT40 TDP1 CPT inconclusive and DT40 TDP1 no CPT 18.4µM*.
`Cc1cc(C)nc(NNS(=O)(=O)c2ccc(F)c(Cl)c2)n1` gave ELG1 DNA repair inconclusive, HT1080NT lethal -13.1%, IL-1B inflam inh 22.6, HT1080 IDH1KD tx -3.9%, DT40 TDP1 CPT 23.1µM* and DT40 TDP1 no CPT inconclusive.
